{
  "source": "paper PMC7862700",
  "about": "“An all-to-all approach to the identification of sequence-specific readers for epigenetic DNA modifications on cytosine”",
  "experiment_in_all_cases": "DAPPL (digital affinity profiling via proximity ligation, sequencing); 10 mM Tris-HCl pH 7.5, 50 mM NaCl, 1 mM DTT, 4% glycerol, room temperature, 30 min; GST-TFs on glutathione beads, 16-mer random dsDNA library, 0.1% formaldehyde crosslink after washing; high values mean tight binding",
  "conditions_in_all_cases": "protein: recombinant; tags: N-terminal GST; dsDNA, one strand shown",
  "key": {"FLI1": {"molecular_target": "T1, FLI1 (Homo sapiens, UniProt Q01543 1-452)", "T1 sequence": "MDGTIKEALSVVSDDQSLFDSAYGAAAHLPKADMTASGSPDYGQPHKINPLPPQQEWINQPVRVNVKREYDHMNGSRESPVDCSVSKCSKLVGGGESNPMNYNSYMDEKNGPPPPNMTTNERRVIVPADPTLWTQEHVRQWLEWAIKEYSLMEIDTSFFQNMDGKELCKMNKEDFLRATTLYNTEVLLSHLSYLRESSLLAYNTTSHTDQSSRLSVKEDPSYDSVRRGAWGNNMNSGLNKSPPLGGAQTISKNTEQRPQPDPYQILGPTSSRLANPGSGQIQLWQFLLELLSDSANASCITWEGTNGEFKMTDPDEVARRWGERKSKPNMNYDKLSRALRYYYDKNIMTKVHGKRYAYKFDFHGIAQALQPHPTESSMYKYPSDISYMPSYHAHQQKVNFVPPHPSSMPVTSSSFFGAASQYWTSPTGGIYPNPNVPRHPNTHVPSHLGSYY", "method_in_brief": "(§1)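 Pools were built from human transcription factors expressed in yeast as GST fusions, captured on glutathione beads and DNA-barcoded, along with a tag-only sample. Incubation with 200 nmole of a 16-mer random double-stranded DNA library lasted 30 min at room temperature in Tris/NaCl/DTT/glycerol buffer, and was followed by washing, 0.1% formaldehyde crosslinking, proximity ligation, PCR amplification and Illumina NextSeq500 sequencing. Binding signal is the quotient of each hexamer's read frequency for a factor and its frequency for the tag-only sample.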"}, "ELK1": {"molecular_target": "T2, ELK1 (Homo sapiens, UniProt P19419 1-428)", "T2 sequence": "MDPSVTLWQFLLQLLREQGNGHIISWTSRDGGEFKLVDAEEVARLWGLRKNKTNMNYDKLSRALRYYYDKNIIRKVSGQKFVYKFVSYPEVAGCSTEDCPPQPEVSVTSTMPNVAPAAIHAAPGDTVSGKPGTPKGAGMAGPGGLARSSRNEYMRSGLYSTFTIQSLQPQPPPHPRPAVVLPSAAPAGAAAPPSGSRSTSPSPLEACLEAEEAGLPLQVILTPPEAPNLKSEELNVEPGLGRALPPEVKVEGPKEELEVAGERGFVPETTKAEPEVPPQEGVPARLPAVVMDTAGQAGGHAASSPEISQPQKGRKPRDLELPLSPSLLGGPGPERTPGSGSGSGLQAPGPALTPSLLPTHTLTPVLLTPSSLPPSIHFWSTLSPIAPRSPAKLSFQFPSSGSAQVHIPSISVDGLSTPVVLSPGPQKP", "method_in_brief": "as §1"}, "GABPA": {"molecular_target": "T3, GABPA (Homo sapiens, UniProt Q06546 1-454)", "T3 sequence": "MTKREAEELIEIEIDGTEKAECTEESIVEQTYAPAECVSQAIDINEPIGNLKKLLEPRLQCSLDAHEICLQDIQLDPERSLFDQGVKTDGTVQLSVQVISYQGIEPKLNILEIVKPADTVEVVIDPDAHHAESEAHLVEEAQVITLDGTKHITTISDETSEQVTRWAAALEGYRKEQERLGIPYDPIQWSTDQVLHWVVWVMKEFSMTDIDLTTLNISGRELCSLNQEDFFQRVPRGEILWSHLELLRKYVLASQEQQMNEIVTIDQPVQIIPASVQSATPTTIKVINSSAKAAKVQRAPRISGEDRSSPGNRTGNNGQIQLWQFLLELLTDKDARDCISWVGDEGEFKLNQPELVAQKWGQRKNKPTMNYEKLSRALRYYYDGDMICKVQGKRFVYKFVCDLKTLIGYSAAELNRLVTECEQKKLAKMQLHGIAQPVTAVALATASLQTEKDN", "method_in_brief": "as §1"}, "ERG": {"molecular_target": "T4, ERG (Homo sapiens, UniProt P11308 1-479)", "T4 sequence": "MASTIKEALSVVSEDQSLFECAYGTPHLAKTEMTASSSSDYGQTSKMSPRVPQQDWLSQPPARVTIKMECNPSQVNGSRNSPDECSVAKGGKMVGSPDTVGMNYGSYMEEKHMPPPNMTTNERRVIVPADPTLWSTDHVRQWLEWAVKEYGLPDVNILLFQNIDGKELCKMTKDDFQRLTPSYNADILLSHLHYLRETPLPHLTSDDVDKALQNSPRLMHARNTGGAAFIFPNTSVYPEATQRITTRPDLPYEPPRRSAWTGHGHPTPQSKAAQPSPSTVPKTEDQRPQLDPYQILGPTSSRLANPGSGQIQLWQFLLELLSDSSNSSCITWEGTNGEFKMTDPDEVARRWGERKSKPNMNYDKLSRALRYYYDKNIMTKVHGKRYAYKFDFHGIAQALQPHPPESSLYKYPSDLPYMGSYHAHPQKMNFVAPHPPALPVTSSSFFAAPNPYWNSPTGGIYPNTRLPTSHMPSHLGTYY", "method_in_brief": "as §1"}, "ELF1": {"molecular_target": "ELF1 (Homo sapiens, UniProt P32519 1-619)", "sequence (P32519 whole entry)": "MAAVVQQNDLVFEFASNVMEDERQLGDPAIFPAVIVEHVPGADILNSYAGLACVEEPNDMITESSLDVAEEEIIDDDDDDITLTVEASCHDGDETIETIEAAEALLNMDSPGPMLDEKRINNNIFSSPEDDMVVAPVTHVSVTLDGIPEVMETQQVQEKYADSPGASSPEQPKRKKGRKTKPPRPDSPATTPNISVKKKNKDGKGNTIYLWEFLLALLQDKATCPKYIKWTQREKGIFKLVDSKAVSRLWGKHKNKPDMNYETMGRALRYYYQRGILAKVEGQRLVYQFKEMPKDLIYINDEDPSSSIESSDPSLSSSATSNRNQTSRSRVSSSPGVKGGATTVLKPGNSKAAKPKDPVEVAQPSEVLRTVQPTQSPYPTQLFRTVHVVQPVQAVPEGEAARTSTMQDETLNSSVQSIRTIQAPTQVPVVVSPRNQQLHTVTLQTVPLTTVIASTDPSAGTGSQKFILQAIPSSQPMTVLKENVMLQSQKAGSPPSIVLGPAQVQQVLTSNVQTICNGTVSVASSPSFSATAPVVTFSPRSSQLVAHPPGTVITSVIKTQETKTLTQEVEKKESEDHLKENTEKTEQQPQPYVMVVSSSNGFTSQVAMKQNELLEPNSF", "method_in_brief": "as §1"}, "EHF": {"molecular_target": "T5, EHF (Homo sapiens, UniProt Q9NZC4 1-300)", "T5 sequence": "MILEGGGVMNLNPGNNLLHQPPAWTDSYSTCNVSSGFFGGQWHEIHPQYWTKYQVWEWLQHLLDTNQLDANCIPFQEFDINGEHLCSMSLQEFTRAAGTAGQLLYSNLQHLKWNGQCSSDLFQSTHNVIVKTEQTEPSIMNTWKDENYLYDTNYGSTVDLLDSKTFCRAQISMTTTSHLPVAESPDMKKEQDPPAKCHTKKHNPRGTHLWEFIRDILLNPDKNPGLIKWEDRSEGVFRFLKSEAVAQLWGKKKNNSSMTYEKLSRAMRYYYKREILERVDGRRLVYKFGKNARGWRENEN", "method_in_brief": "as §1"}, "SPI1": {"molecular_target": "SPI1 (Homo sapiens, UniProt P17947 1-270)", "method_in_brief": "as §1"}, "SPIB": {"molecular_target": "SPIB (Homo sapiens, UniProt Q01892 1-262)", "sequence (Q01892 whole entry)": "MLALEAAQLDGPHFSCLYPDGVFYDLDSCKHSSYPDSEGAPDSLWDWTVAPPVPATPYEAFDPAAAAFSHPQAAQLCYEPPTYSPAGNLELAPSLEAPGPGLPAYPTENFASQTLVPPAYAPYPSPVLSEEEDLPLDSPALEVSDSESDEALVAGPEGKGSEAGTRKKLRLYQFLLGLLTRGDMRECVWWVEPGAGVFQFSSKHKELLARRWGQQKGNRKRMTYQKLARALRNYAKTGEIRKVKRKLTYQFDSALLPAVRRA", "method_in_brief": "as §1"}, "ELK3": {"molecular_target": "T6, ELK3 (Homo sapiens, UniProt P41970 1-407)", "T6 sequence": "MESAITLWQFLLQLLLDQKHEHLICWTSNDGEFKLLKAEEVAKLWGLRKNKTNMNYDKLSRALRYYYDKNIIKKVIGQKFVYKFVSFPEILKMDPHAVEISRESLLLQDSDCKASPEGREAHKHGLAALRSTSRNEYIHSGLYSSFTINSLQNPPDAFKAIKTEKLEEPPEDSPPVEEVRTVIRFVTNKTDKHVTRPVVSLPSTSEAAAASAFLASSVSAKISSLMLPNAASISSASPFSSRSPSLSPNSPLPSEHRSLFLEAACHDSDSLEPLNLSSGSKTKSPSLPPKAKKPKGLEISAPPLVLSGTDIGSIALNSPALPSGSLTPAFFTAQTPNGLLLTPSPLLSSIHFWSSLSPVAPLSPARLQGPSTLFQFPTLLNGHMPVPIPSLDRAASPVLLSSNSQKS", "method_in_brief": "as §1"}, "FEV": {"molecular_target": "T7, FEV (Homo sapiens, UniProt Q99581 1-238)", "T7 sequence": "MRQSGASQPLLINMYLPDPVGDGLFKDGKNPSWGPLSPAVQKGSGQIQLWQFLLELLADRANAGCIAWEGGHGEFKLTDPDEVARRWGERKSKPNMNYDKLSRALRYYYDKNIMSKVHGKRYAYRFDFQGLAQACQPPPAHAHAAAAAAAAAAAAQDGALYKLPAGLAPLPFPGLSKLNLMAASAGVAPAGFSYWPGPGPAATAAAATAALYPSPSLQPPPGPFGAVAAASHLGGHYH", "method_in_brief": "as §1"}, "ETV5": {"molecular_target": "ETV5 (Homo sapiens, UniProt P41161 1-510)", "sequence (P41161 whole entry)": "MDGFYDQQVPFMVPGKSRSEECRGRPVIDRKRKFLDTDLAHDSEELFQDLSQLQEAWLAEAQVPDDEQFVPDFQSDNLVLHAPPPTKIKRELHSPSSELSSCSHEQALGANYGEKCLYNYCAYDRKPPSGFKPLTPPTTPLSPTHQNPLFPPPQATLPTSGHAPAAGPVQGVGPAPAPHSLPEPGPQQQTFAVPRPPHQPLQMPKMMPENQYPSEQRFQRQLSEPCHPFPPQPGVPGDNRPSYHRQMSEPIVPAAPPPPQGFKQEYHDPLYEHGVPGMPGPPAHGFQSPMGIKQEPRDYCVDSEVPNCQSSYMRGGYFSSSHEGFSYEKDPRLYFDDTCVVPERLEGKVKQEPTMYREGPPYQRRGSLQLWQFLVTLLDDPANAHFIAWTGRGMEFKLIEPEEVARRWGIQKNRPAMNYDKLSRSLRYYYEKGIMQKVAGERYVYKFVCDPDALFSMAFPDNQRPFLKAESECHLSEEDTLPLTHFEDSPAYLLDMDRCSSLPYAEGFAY", "method_in_brief": "as §1"}, "SPIC": {"molecular_target": "T8, SPIC (Homo sapiens, UniProt Q8N5J4 1-248)", "T8 sequence": "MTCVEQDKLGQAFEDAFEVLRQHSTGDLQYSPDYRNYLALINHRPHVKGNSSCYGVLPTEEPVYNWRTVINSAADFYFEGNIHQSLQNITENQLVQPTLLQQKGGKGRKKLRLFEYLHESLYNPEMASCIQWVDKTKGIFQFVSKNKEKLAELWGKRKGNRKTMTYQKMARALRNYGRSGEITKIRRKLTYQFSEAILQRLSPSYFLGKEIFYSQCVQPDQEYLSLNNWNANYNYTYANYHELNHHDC", "method_in_brief": "as §1"}, "ELF4": {"molecular_target": "ELF4 (Homo sapiens, UniProt Q99607 1-663)", "sequence (Q99607 whole entry)": "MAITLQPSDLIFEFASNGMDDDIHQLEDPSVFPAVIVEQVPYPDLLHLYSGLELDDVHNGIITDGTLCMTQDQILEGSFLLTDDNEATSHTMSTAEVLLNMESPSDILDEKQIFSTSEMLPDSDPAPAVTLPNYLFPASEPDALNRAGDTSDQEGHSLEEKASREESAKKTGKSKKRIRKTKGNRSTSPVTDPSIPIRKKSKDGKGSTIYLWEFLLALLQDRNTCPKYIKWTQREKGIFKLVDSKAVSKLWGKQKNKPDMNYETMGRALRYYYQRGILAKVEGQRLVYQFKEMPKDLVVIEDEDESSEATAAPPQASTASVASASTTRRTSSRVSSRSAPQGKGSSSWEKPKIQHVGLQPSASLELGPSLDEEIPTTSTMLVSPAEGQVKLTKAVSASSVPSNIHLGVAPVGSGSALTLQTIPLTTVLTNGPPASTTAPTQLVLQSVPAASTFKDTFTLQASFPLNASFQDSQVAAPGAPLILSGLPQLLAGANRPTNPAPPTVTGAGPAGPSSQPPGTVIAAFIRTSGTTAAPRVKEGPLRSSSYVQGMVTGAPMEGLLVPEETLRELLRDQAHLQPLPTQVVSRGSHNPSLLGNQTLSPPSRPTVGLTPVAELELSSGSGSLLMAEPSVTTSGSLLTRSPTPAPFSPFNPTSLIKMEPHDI", "method_in_brief": "as §1"}, "ELK4": {"molecular_target": "T9, ELK4 (Homo sapiens, UniProt P28324-2 1-405)", "T9 sequence": "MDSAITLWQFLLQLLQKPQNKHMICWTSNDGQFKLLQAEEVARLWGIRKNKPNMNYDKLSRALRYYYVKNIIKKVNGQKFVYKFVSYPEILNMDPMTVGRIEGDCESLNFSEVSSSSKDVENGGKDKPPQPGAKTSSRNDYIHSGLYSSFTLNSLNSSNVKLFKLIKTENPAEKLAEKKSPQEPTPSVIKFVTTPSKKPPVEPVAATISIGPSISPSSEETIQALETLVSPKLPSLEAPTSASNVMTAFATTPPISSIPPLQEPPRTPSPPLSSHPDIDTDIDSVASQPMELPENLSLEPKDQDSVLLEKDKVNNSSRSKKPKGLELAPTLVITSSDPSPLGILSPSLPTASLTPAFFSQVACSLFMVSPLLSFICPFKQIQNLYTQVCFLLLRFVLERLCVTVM", "method_in_brief": "as §1"}, "ETV2": {"molecular_target": "T10, ETV2 (Homo sapiens, UniProt O00321 1-342)", "T10 sequence": "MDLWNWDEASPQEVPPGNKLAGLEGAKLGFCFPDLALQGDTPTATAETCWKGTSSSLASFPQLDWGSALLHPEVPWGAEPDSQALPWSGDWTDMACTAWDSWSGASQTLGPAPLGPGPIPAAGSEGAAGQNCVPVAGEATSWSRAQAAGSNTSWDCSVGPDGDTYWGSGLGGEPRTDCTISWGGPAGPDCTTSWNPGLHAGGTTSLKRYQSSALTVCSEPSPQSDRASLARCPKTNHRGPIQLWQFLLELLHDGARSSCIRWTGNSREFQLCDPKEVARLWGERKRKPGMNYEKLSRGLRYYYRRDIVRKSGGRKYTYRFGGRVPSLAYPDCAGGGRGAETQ", "method_in_brief": "as §1"}, "ELF3": {"molecular_target": "T11, ELF3 (Homo sapiens, UniProt P78545 1-371)", "T11 sequence": "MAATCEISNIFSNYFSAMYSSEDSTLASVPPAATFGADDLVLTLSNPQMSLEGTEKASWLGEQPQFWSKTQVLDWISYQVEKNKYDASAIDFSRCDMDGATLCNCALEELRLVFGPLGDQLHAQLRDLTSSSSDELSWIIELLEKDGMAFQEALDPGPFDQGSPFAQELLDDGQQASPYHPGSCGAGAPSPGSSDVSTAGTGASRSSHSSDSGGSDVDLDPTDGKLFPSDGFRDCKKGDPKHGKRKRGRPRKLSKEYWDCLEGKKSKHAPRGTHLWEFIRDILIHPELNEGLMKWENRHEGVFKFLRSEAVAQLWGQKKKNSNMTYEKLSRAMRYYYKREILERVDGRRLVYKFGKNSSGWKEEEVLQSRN", "method_in_brief": "as §1"}, "ETV1": {"molecular_target": "ETV1 (Homo sapiens, UniProt P50549 1-477)", "sequence (P50549 whole entry)": "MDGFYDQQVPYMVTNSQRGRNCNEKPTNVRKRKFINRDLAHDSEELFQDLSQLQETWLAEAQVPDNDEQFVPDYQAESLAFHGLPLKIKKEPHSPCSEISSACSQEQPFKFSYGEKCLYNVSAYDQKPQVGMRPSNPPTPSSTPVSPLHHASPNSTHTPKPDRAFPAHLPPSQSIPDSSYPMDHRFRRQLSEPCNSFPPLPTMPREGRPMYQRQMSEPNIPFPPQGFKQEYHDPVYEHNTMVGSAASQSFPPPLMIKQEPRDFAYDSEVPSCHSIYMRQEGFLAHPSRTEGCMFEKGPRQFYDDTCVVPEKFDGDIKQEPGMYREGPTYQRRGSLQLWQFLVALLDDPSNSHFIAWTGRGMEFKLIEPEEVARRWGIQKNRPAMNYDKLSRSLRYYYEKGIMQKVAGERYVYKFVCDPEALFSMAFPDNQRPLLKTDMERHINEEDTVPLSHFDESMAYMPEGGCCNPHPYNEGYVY", "method_in_brief": "as §1"}},
  "data": [
    {"sequence": "CCATCC", "values": [
      {"measurement": "binding signal", "setting": "FLI1", "result": "1.24 fold enrichment (6-mer frequency, TF over GST control)"},
      {"measurement": "binding signal", "setting": "ELK1", "result": "1.28 fold enrichment (6-mer frequency, TF over GST control)"},
      {"measurement": "binding signal", "setting": "GABPA", "result": "1.23 fold enrichment (6-mer frequency, TF over GST control)"},
      {"measurement": "binding signal", "setting": "ERG", "result": "1.32 fold enrichment (6-mer frequency, TF over GST control)"},
      {"measurement": "binding signal", "setting": "ELF1", "result": "1.27 fold enrichment (6-mer frequency, TF over GST control)"},
      {"measurement": "binding signal", "setting": "EHF", "result": "1.27 fold enrichment (6-mer frequency, TF over GST control)"},
      {"measurement": "binding signal", "setting": "SPI1", "result": "1.31 fold enrichment (6-mer frequency, TF over GST control)"},
      {"measurement": "binding signal", "setting": "SPIB", "result": "1.3 fold enrichment (6-mer frequency, TF over GST control)"},
      {"measurement": "binding signal", "setting": "ELK3", "result": "1.41 fold enrichment (6-mer frequency, TF over GST control)"},
      {"measurement": "binding signal", "setting": "FEV", "result": "1.3 fold enrichment (6-mer frequency, TF over GST control)"},
      {"measurement": "binding signal", "setting": "ETV5", "result": "1.27 fold enrichment (6-mer frequency, TF over GST control)"},
      {"measurement": "binding signal", "setting": "SPIC", "result": "1.33 fold enrichment (6-mer frequency, TF over GST control)"},
      {"measurement": "binding signal", "setting": "ELF4", "result": "1.27 fold enrichment (6-mer frequency, TF over GST control)"},
      {"measurement": "binding signal", "setting": "ELK4", "result": "1.19 fold enrichment (6-mer frequency, TF over GST control)"},
      {"measurement": "binding signal", "setting": "ETV2", "result": "1.19 fold enrichment (6-mer frequency, TF over GST control)"},
      {"measurement": "binding signal", "setting": "ELF3", "result": "1.12 fold enrichment (6-mer frequency, TF over GST control)"},
      {"measurement": "binding signal", "setting": "ETV1", "result": "1.24 fold enrichment (6-mer frequency, TF over GST control)"}
    ]}
  ]
}
